In the library only some 2.3% were active in any assay of this set; here they are far more common.
CHRM1 agonist: activates human CHRM1 receptor; P11229; CHO-K1 hM1, Fluo-8 calcium fluorescence, agonist mode; 0% DMSO, 100% acetylcholine EC100; activation, % at 3 µM; 360,000 compounds, 0.33% hits; AID 588814;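 active means activation above the run's mean compound activation plus 3 SD, cut at about 16% in these data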;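 further: peak over basal fluorescence ratio within a 140 s kinetic read after compound addition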
Target sequence (P11229 whole entry, looked up): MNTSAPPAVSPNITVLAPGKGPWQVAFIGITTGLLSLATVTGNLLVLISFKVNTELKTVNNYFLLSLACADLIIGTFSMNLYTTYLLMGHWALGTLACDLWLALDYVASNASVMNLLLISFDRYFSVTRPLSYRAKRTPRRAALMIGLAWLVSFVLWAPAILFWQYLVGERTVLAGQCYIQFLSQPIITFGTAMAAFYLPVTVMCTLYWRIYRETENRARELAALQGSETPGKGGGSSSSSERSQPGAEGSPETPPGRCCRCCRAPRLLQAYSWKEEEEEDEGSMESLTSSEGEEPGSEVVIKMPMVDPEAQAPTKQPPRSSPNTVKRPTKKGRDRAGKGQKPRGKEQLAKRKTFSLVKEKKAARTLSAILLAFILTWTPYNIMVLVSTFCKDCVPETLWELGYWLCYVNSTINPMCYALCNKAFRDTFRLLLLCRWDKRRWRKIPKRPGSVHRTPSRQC
CHRM1 PAM: positive allosteric modulators of human M1 muscarinic receptor | P11229 | CHO-K1 hM1, Fluo-8 calcium fluorescence, ACh EC20; 0% = ACh EC20, 100% = maximal ACh | activation, % at 3 µM | 360,000 compounds, 0.088% hits; in the data active means activation above about 19%, passing the limit was not always enough
M1 ag parental: nonselective activator or artifact in parental CHO-K1 cells. AID 602248. activation, % at 3 µM. 360,000 compounds, 0.48% hits. Fluo-8 calcium fluorescence; scaled to maximal ATP response, vehicle zero; in the data active means activation above about 15%;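 further: untransfected CHO-K1 host cells lacking M1 receptor as counterscreen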
CHO-K1 Ca antag: counter-screen for M1 antagonists: effect in parental CHO-K1 cells | ATP-induced calcium, Fluo-8 fluorescence | inhibition, % at 3 µM | 360,000 compounds, 0.6% hits | AID 602250;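 active means inhibition above a per-plate cutoff, the plate's mean sample inhibition plus 3 SD, cut at about 24% in these data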;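 further: 0% = DMSO plus EC80 ATP and 100% = DMSO alone without ATP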
CHRM1 antagonist: antagonists of human M1 muscarinic receptor; 360,000 compounds, 1.3% hits; CHO-K1 hM1, Fluo-8 calcium fluorescence, ACh EC80 antagonist; inhibition, % at 3 µM; AID 588852;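 active means percent inhibition above its own plate's cutoff, namely the mean of that plate's compound wells plus 3 SD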;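 further: peak over basal fluorescence ratio during 140 s after agonist addition; 0% = ACh EC80 plus DMSO and 100% = DMSO alone without agonist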
CHO-K1 Ca PAM: M1 PAM counterscreen hit in parental CHO-K1 cells; ATP EC20, Fluo-8 calcium fluorescence; 0% at ATP EC20, 100% at ATP max; activation, % at 3 µM; 360,000 compounds, 0.02% hits; AID 602247;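 active means activation above the run cutoff, the mean activation of all test compounds plus 3 SD, cut at about 40% in these data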;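 further: peak over basal fluorescence ratio in a 140 s read after ATP addition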
Numbers without * were called inactive; / = not tested or not shown.

SMILES	CHRM1 agonist	CHRM1 PAM	M1 ag parental	CHO-K1 Ca antag	CHRM1 antagonist	CHO-K1 Ca PAM
CCC(c1nnnn1-c1ccc2c(c1)OCCO2)N1CCC2(CC1)C(=O)NCN2c1ccccc1 (stereo unspecified)	-0.7	-8.9	2.9	-2.4	-5.4	-7.0
CCOC(=O)c1ccc(N=Cc2c(O)n(-c3ccc(OC)cc3)c(=S)[nH]c2=O)cc1	-11.8	-30.2	2.1	-4.1	34.4*	9.4
COc1ccccc1Sc1ccccc1CC(C)N (stereo unspecified)	-5.9	1.1	2.5	-1.8	-1.6	12.6
CC(Cc1ccccc1Sc1ccccc1)N(C)C (stereo unspecified)	-10.5	-23.9	1.8	-5.7	97.9*	23.0
C[C@@H]1CN([C@@H](C)CO)C(=O)CCCn2nncc2CO[C@H]1CN(C)C(=O)Oc1ccccc1	-3.7	1.4	-0.2	5.1	-7.7	4.6
COc1ccc(-n2nnnc2C(CCc2ccccc2)N2CCC3(CC2)C(=O)NCN3c2ccccc2)cc1 (stereo unspecified)	-1.4	10.5	0.3	10.1	1.0	1.9
CCN(CC)c1ccc(CN2CC=C(c3ccc(F)cc3)CC2)cc1	-4.9	-22.5	0.8	0.3	36.9*	-0.3
CCCCCCOc1ccc(CN2CCN(CCO)CC2)cc1	-12.7	-19.4	2.9	-10.0	22.7	12.8
O=C1NC(=S)NC(=O)C1Cc1ccccc1O	1.4	12.7	0.8	-15.2	-15.6	20.9
CCN1/C(=C/C=C/C2=[N+](CC)c3ccccc3C2(C)C)C(C)(C)c2ccccc21	460.4*	-27.9	437.1*	94.9*	100.3*	-15.4
COc1ccccc1OCC#CCN1CCCC1	-6.9	-21.8	1.8	1.7	90.3*	10.5
O=c1[nH]c2ccccc2n1C1CCN(C(CCc2ccccc2)c2nnnn2C2CCCCC2)CC1 (stereo unspecified)	0.5	2.5	4.8	-8.7	-11.1	-0.1
CN(C)c1ccc(/C=C/[N+](=O)[O-])cc1	11.2	3.6	14.2	11.8	41.1*	-4.3
O=C1NCN(c2ccccc2)C12CCN(C(c1cccc3ccccc13)c1nnnn1C1CCCC1)CC2 (stereo unspecified)	8.3	13.3	-0.3	4.2	-8.8	20.3
O=C(NCCN1CCC2(CC1)C(=O)NCN2c1cccc(F)c1)c1ccc2ccccc2c1	/	/	40.6*	93.3*	/	-19.3
CCOC(=O)[C@]12Cc3cc(C)ccc3[C@H]1N(Cc1ccccc1)C(=O)c1cc(OC)ccc12	/	/	1.2	5.5	/	0.9
O=P(Nc1ccccc1)(Nc1ccccc1)Oc1ccccc1	-3.7	-2.7	10.7	-9.4	2.3	23.6
Cc1nn(-c2ccccc2)c(Cl)c1C1C(C#N)=C(N)Oc2c1c(=O)oc1ccccc21 (stereo unspecified)	-2.9	-5.8	0.0	25.3*	3.5	-6.2
O=C(COc1ccc(Cl)cc1)N(c1ccc(Cl)cc1)C1CN2CCC1CC2 (stereo unspecified)	-3.9	-20.9	2.4	-7.4	44.4*	2.5
c1cc2c(cc1N1CCCCC1)C1CC2CCN1 (stereo unspecified)	-10.9	-12.9	0.5	-14.9	13.9	19.7
Oc1ccc(Cl)cc1	0.2	5.5	0.7	1.4	-39.0	9.1
C[C@]12CCC3C(CC[C@H]4C[C@@H](O)CC[C@]34C)C1CC[C@@H]2OC(=O)[C@H](N)CCCCN (stereo partly specified)	-5.4	-3.4	0.1	6.3	3.1	0.5
CC(=O)OC1CCC2(C)C3CCC4(C)C(OC(C)=O)CCC4C3C(C)C2(O)C1 (stereo unspecified)	-8.3	-0.4	-0.6	-12.5	-8.8	6.6
COc1ccc(C(=O)C2CCCN(C3CSCCSC3)C2)c(C)c1 (stereo unspecified)	-7.0	-22.7	12.0	-4.0	53.9*	18.9
CC(CC(C#N)(c1ccccc1)c1ccccc1)N1CCOCC1 (stereo unspecified)	-9.1	-30.3	-0.7	-9.9	98.6*	10.9
SMILES	CHRM1 agonist	CHRM1 PAM	M1 ag parental	CHO-K1 Ca antag	CHRM1 antagonist	CHO-K1 Ca PAM
NNCc1ccccc1	-2.2	-1.0	-0.3	-0.7	-18.3	-1.9
CC(C)(C)n1nnnc1C(CCc1ccccc1)N1CCC2(CC1)C(=O)NCN2c1ccccc1 (stereo unspecified)	4.3	-1.3	1.4	-24.4	-32.9	23.1
CC(=O)OC1(c2ccccc2)CCN(C2CCCCC2)CC1C (stereo unspecified)	-7.1	-22.8	3.8	-0.7	31.4*	3.9
CO[C@H]1C=CCCC=CC(=O)O[C@H]([C@H](C)C(=O)CCCC2CC(=O)NC(=O)C2)C(C)=C[C@@H](C)[C@@H]1O	/	/	-0.2	-12.8	/	22.3
CN1CCN(CCOC2c3ccccc3CSc3ccc(Cl)cc32)CC1 (stereo unspecified)	-7.3	-22.9	3.5	-4.9	99.3*	24.3
O=C(COc1ccc(Cl)cc1)N(c1ccccc1Cl)C1CN2CCC1CC2 (stereo unspecified)	-6.4	-24.8	1.8	10.3	74.6*	-11.9
O=c1[nH]c(O)c(C=NC2CCCCC2)c(=O)[nH]1	-2.3	25.9*	0.1	-9.4	2.4	7.2
O=C(c1cccc(C(F)(F)F)c1)C1CCCN(Cc2ncc[nH]2)C1 (stereo unspecified)	-13.1	-28.8	0.9	-9.7	17.4	16.9
O=c1[nH]c(=S)n(CCC2=CCCCC2)c(O)c1C=NCCCn1ccnc1	-5.3	-17.4	-0.1	25.3*	30.4*	-5.8
CC1=CC2OC3CC4OC(=O)C=CC=CC(=O)OCCC(C)C(O)C(=O)OCC2(CC1)C4(C)C31CO1 (stereo unspecified)	1.5	-17.8	7.3	7.0	36.8*	-15.4
CCN(CC)c1ccc(CNCCc2ccccc2F)cc1	-8.0	-27.5	7.7	-9.1	56.4*	10.6
CN1/C(=C\C=C2C(=O)NC(=O)NC2=O)C(C)(C)c2ccccc21	28.6*	-9.3	24.9*	8.2	15.1	-1.7
CSc1ccc(CN2CCN(Cc3ccccc3Cl)CC2)cc1	-5.1	-5.3	-0.2	-3.0	4.5	1.2
Clc1ccc2c(c1)C(OC1CN3CCC1CC3)c1ccccc1CS2 (stereo unspecified)	-7.2	-23.4	10.7	-8.1	99.9*	25.3
CN1C2CCC1CC(OC(=O)c1cc(Cl)cc(Cl)c1)C2 (stereo unspecified)	-4.2	-21.9	2.0	-13.4	47.4*	32.3
Cc1ncoc1C(=O)NCC1=C(c2ccc3ccccc3c2)C[C@@H]2CC[C@H]1N2Cc1ccco1	-9.3	-8.6	1.2	-5.3	6.6	14.8
O=P(Nc1ccccc1)(Nc1ccccc1)Oc1cccc(Cl)c1	9.5	-20.0	41.5*	2.9	30.3	5.4
CNc1cc(Cl)c2nonc2c1[N+](=O)[O-]	-1.0	0.8	-1.2	37.7*	24.6*	-17.2
COc1cc(Br)cc(CN2CCN(C)CC2)c1O	-14.5	-32.1	0.0	-4.8	59.3*	1.8

Screening results deposited in PubChem by The Scripps Research Institute Molecular Screening Center.
